Compounds without any hit were thinned out: in the full panel of roughly 83,000, 20% have a hit.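 Method: cells in 96-well plates; compound added at one concentration; 48 h incubation; percent growth measured; values under 10 scored active.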 A number with no mark means an inactive call. The source made the active and inactive calls.

What all share (experiment): NCI-60 one-dose screen, 48 h (100 = growth as untreated, 0 = no growth, -100 = all killed)
Assay [1] concerns EKVX NSCLC. As to conditions: 10 µM unless noted.
The test system of assay [2] is SN12C renal. As to conditions: 10 µM unless noted.
Assay [3] deals with UO-31 renal. As to conditions: 10 µM unless noted.
The subject of assay [4] is TK-10 renal. As to conditions: 10 µM unless noted.
Assay [5] relates to ACHN renal. The note with it: 10 µM unless noted.
Assay [6] deals with CAKI-1 renal. As to conditions: 10 µM unless noted.
Assay [7] has as its system A498 renal. The note with it: 10 µM unless noted.
The subject of assay [8] is CCRF-CEM leukemia. As to conditions: 10 µM unless noted.
Assay [9] concerns MOLT-4 leukemia. The note with it: 10 µM unless noted.
Assay [10] deals with SR leukemia. The note with it: 10 µM unless noted.
In assay [11] the test system is RPMI-8226 leukemia. The note with it: 10 µM unless noted.
Assay [12] relates to OVCAR-8 ovarian. As to conditions: 10 µM unless noted.
For assay [13], the system named is OVCAR-5 ovarian. As to conditions: 10 µM unless noted.
Assay [14] relates to OVCAR-4 ovarian. The note with it: 10 µM unless noted.
Assay [15] relates to SK-OV-3 ovarian. As to conditions: 10 µM unless noted.
For assay [16], the system named is IGROV1 ovarian. As to conditions: 10 µM unless noted.
The test system of assay [17] is OVCAR-3 ovarian. The note with it: 10 µM unless noted.
The subject of assay [18] is HS 578T breast. As to conditions: 10 µM.
Assay [19] concerns NCI/ADR-RES ovarian. The note with it: 10 µM unless noted.

On to `COc1cc2nc(Nc3cccc(Cl)c3)nc(N)c2cc1OC`, for which the growth in assay [1] was 111%; in assay [2], 79.3%; in [3] it was 75.3%; in assay [4], 91.9%; in assay [5] it was 95.8%; in assay [6], 146%. For the same compound, the growth in assay [7] was 63.5%; in [8], -81.3% (active); in assay [9] it was 53.7%; in assay [10] it was 67.4%; in assay [11] it was 35.7%; in assay [12], 87.4%. In addition, the growth in assay [13] is 111%; in assay [14], 72.7%; in assay [15], 114%; in [16], 64.5%; in assay [17] it was 89.2%; in assay [18], 109%. The growth in [19] was 74.1%.
On to `CCNC(=O)Nc1nc2ccc(Oc3ccnc(C(=O)NC)c3)cc2s1`, for which the growth in assay [1] was 85.9%; in assay [2], 91.9%; in assay [3], 88.2%; in [4] it was 86.5%; in [5], 96.4%; in [6], 92.5%. Also, the growth was 69.9% in assay [7]; 62.8% in assay [8]; 47.9% in assay [9]; 30.4% in [10]; 85% in assay [11]; 91.6% in assay [12]. For the same compound, the growth in assay [13] was 92.9%; in assay [14], 83%; in assay [15], 88.1%; in assay [16], 90%; in [17], 83.1%; in assay [18] it was 87.3%. Also, in assay [19], the growth was 73.3%.
For the compound `COc1cc2cc(NCc3ccc(Cl)cc3)nc(C)c2cc1OC`, the growth in [1] is 64.9%; in assay [2], 42%; in [3], 41.4%; in assay [4] it was 44.9%; in [5], 54.8%; in assay [6], 59.8%. For the same compound, the growth in [7] is 26%; in assay [8], 27.9%; in assay [9] it was 27.6%; in assay [10], 18.7%; in assay [11], 14.3%; in [12], 40.9%. The growth in assay [13] is 41.2%; in assay [14] it was 82.3%; in assay [15], 68%; in [16], 43%; in assay [17], 49.4%; in [18], 70.5%. Further, the growth in assay [19] was 33.6%.
Turning to `Brc1ccc([I+]c2ccc(Br)cc2)cc1`, the growth was 19.3% in assay [1]; -26.9% (active) in assay [2]; 51.2% in assay [3]; -18% (active) in [4]; 39% in assay [5]; 51.2% in assay [6]. For the same compound, the growth in [7] was 71.6%; in assay [8] it was 20.3%; in [9], 19.9%; in assay [10], 3.44% (active); in assay [11], 7.72% (active); in assay [12], 11.6%. For the same compound, the growth in assay [13] is 61%; in assay [14], 22.3%; in assay [15] it was 43.6%; in assay [16], 26.2%; in [17], 61.6%; in [18] it was 69.7%. Also, in assay [19], the growth was 98.9%.
Regarding `CCOc1ccc(N=C(C)Nc2ccc(OCC)cc2)cc1`, the growth was 109% in assay [1]; 102% in assay [2]; 82.3% in assay [3]; 108% in assay [4]; 99.5% in assay [5]; 122% in [6]. The growth was 100% in [7]; 88% in [8]; 93.8% in assay [9]; 84.5% in [10]; 116% in [11]; 106% in [12]. For the same compound, the growth is 104% in assay [13]; 104% in assay [14]; 121% in [15]; 106% in [16]; 133% in [17]; 106% in assay [18]. The growth in [19] is 101%.
As to `Cc1cc(C)n(CC(=O)Nc2ccc(-c3nc4ccccc4s3)cc2)n1`, the growth in assay [1] is 108%; in [2], 102%; in assay [3], 83.8%; in [4] it was 106%; in [5], 114%; in [6] it was 102%. The growth in [7] is 94.6%; in assay [8], 98.5%; in [9] it was 84%; in assay [10], 99.4%; in assay [11], 97.2%; in assay [12], 99.7%. Also, the growth in [13] was 105%; in assay [14], 97.8%; in assay [15], 114%; in [16], 97.4%; in assay [17], 101%; in assay [18], 113%. Moreover, the growth in [19] was 103%.
In the case of `CCCCn1c(C)nc2cc(Nc3nc(N4CCCCC4)nc4nc[nH]c34)ccc21`, the growth in assay [1] was 52.5%; in assay [2], 49.6%; in [3], 28.1%; in assay [4] it was 57.2%; in assay [5] it was 36.8%; in assay [6], 31.1%. The growth in assay [7] was 34.3%; in assay [8], 46.6%; in assay [9] it was 9.09% (active); in assay [10] it was 31.2%; in [11], 40.3%; in assay [12] it was 30.1%. Moreover, the growth in assay [13] was 50.1%; in assay [14], 19%; in assay [15], 66.5%; in assay [16], 30.8%; in assay [17], 37.7%; in [18], 43.8%. In addition, the growth in assay [19] is 35%.
Regarding `Nc1nc(N)c2nc(-c3cccc(O)c3)c(-c3cccc(O)c3)nc2n1`, the growth is 82.2% in [1]; 51.4% in [2]; 65.9% in assay [3]; 80.9% in assay [4]; 69.3% in assay [5]; 67.7% in assay [6]. The growth in assay [7] was 74.9%; in [8], 66.3%; in [9], 90.6%; in [10], 82%; in assay [11], 83.5%; in assay [12] it was 77.2%. Also, the growth in assay [13] was 78.1%; in assay [14] it was 93.8%; in [15], 52.8%; in assay [16], 42.1%; in assay [17], 57.4%; in assay [19], 89.5%.

The values above are taken from PubChem BioAssay (NCI).
